In all, about 47,000 compounds went through this assay and about 95 (0.2%) were called active. The list comes from a sample in which actives are over-represented; it also holds similar structures and randomly drawn compounds. Values without a mark were called inactive. No stated cut-off is given here; in the data, active means inhibition above about 30%; inactive means the rest.

Ubiquitin carboxyl-terminal hydrolase isozyme L1 (Homo sapiens), sequence (P09936 whole entry, looked up): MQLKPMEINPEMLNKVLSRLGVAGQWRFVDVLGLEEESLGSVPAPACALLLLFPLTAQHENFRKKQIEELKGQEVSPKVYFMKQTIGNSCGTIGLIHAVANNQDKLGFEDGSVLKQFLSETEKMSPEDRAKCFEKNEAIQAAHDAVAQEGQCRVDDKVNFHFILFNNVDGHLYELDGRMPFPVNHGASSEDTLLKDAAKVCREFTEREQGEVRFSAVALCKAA

The assay addresses Ubiquitin carboxyl-terminal hydrolase isozyme L1 (Homo sapiens) (UniProt P09936). As to the kind of experiment: blocks human UCHL1 ubiquitin-rhodamine cleavage (AID 1645859). The conditions noted are these: purified UCHL1, Ub-rhodamine cleavage fluorescence; at 20 µM; stronger effect = higher value.
As for `O=C(c1ccccn1)N1C[C@@H]2C[C@H]1C[C@@H]2NS(=O)(=O)c1ccccc1`, the inhibition (in general, the change of the read-out against control, counted positive when it falls) was -1.88%. `Cc1ccc(NC(=O)CCc2nc(CSc3nnc(-c4ccco4)o3)no2)cc1C`: the inhibition was 1.67%. Take `Fc1ccccc1Cn1c(COc2ccccc2)nc2ccccc21`: the inhibition was 8.93%. `COC[C@H]1C[C@@H]2CN(S(=O)(=O)c3ccccc3OC)C(C)[C@H]1N2C` (some centres undefined): the inhibition is 0.608%. Consider `Cc1ccc(C)c(NC(=O)C(Sc2nnc(-c3ccccc3)n2C)c2ccccc2)c1` (centres undefined), for which the inhibition is 0.846%. `O=C(COc1cccc2ccc(N3CCC(Cc4ccccc4)CC3)nc12)NCc1ccc(F)cc1`: the inhibition is 2.33%. The value for `Cc1ccc(C)c(CSC2=NCCN2C(=O)c2ccco2)c1` was -0.972%; that for `O=C1CN2CC(c3ccccc3S2(=O)=O)N1Cc1ccccc1` (centres undefined) was -1.24%; that for `CCOC(=O)c1noc2ncnc(Nc3ccc4c(c3)OCCO4)c12` was 2.47%. Turning to `C/C=C(\C)C(=O)O[C@@H]1C[C@@]2(C)CC[C@H](C(C)C)[C@@]2(O)CC[C@@]1(C)O`, the inhibition is -2.54%. Then `CC1CCN(C(=O)Cn2c(=O)n(Cc3ccccc3)c(=O)c3cc(Cl)ccc32)CC1`, with 3.62%; and `CNc1cncc(C2CCCN2S(=O)(=O)N2CCCC2)n1` (centres undefined), with 1.24%; and `CNC(=O)C1(C)CN(C(=O)c2ccc3ncccc3c2)CCO1` (centres undefined), with -0.883%. For the compound `CC(C)(C)CN1CC[C@H](c2nnc(-c3cccnc3)o2)C1`, the inhibition is -3.12%. `Cc1nc(C2CCCN2C(=O)c2ccccn2)nc2c1CCCN2Cc1ccccn1` (centres undefined): the inhibition was -7.02%. In the case of `CC(C)Cc1cc(-c2nn3c(-c4ccccc4Cl)nnc3s2)n[nH]1`, the inhibition is 5.44%. On to `COc1cccc(CN2CC[C@@H]3CNS(=O)(=O)[C@@H]3CC2)c1`, for which the inhibition was 5.2%. Take `CCc1ccc(C2CN3C(=O)CN(CCN4CCOCC4)C(=O)[C@]3(C)c3[nH]c4ccccc4c32)cc1` (some centres undefined): the inhibition was 7.01%. In the case of `O=C(CCc1ccncc1)N(Cc1ccc2c(c1)OCO2)C1CCCCC1`, the inhibition is -0.303%.

Regarding `CCc1cccc(NS(=O)(=O)c2ccc3c(c2)C(C)(C)C(=O)N3)c1`, the inhibition was 4.05%. Turning to `c1ccc2c(c1)NCCC(c1ccc3c(c1)OCO3)N2` (centres undefined), the inhibition was -0.387%. As to `Cc1nc(N(C)Cc2ccccc2)c2c3c(sc2n1)CCCC3`, the inhibition was -6.54%.

Take `Cc1cc(N(C)C)nc(N2CCN(S(=O)(=O)c3ccc(-c4ccccc4)cc3)CC2)n1`: the inhibition was 1.74%. Take `Cc1ccc(CNC(=O)CCCn2c(=O)c3sccc3n(CC(=O)OCc3ccccc3)c2=O)cc1`: the inhibition was -0.426%.

Take `Cc1sc2ncn(CC(=O)N3c4ccccc4CC3C)c(=O)c2c1C` (centres undefined): the inhibition is -2.03%. For `COc1ccccc1C(=O)NCC(c1ccc2c(c1)CCCN2C)N1CCCC1` (centres undefined), the inhibition is -73.4%.

`O=C(Cn1cnc(S(=O)(=O)N2CCc3ccccc32)c1)Nc1ccc2c(c1)OCO2`: the inhibition is -7.24%. Turning to `CN(C)S(=O)(=O)N1C[C@H](OCc2ccccn2)[C@H]2OCCC[C@H]21`, the inhibition is -1.03%. Take `O=C(c1cc2occc2c(Nc2ccc(F)cc2)n1)N1CCN(C(=O)c2ccco2)CC1`: the inhibition is 3.68%. Take `CC(=O)OC(C)[C@]12C=C(C)[C@H]3[C@H](C)[C@@H](O[C@H]4CC[C@@H](O)[C@@H](C)O4)C4=CC(=O)C=C(N1C(=O)[C@@](C)(O)C2=O)[C@]43O` (some centres undefined): the inhibition is -4.12%. Then `O=S(=O)(NC12CC3CC(CC(C3)C1)C2)c1ccc(S(=O)(=O)N2CCCCC2)cc1`, with -1.48%.

For the compound `Cn1cc2nc(SCC(=O)NCc3ccc(Cl)cc3)n(CC3CC3)c(=O)c2n1`, the inhibition is -3.8%.

As for `O=C(CCc1c[nH]c2ccccc12)N1CCN(C(=O)C2CCCO2)CC1` (centres undefined), the inhibition was -0.0658%. The value for `Cc1nnc2ccc(-c3ccc(NC(=O)c4ccc(Br)o4)cc3)nn12` was 7.55%. Take `O=C1C2Cc3c([nH]c4ccccc34)C(c3ccccc3)N2C(=O)CN1C1CCCCC1` (centres undefined): the inhibition was 5.95%. For the compound `Cc1nnc(OCC(=O)Nc2ccc(OC(F)(F)F)cc2)c2ccccc12`, the inhibition was 8.69%. Consider `COc1ccc(C)cc1NC(=O)NC1(c2nc(C)no2)CCCCC1`, for which the inhibition was -4.28%. As to `O=C(NCCc1ccccc1)c1ccc2c(=O)n(Cc3ccco3)c(=O)n(Cc3cccc([N+](=O)[O-])c3)c2c1`, the inhibition is 23%. Take `Cc1nc(-c2csc(S(=O)(=O)NC3CC3)c2)no1`: the inhibition is -2.36%. In the case of `COc1ccccc1C1CNCCN1Cc1cnc(N(C)C)nc1` (centres undefined), the inhibition is -0.867%. For `COc1ccc(N2C(=O)c3ccccc3NC2c2ccc(OCC(N)=O)cc2)cc1` (centres undefined), the inhibition is 3.76%.

With `COc1ccc(NC(=O)c2cnc(N3CCCC3)nc2C)cc1OC`, the inhibition is 2.41%. With `Cc1cc(F)ccc1NC(=O)c1cc(C2CC2)n2nccc2n1`, the inhibition was 1.97%. Then `CS(=O)(=O)N1CCn2c(nnc2-c2cncc(Br)c2)C1`, with 1.7%; and `O=C1NC(=O)N2Cc3ccccc3CN(C(=O)c3ccc(Cl)cc3)CC12` (centres undefined), with 0.947%; and `FC(F)(F)c1ccc(-c2nnc(SCCOc3ccccc3)o2)cc1`, with 11.1%. With `O=C(Nc1cccc(-c2cccc(F)c2)c1)C1CCN(Cc2cccc3c2OCO3)CC1`, the inhibition is 6.73%.

In the case of `CC(=O)c1cccc(NC(=O)CCN(c2cc(C)cc(C)c2)S(=O)(=O)c2ccc(Cl)cc2)c1`, the inhibition was 5.56%. For `CC(C)c1cc(N2CCCCC2)nc(-c2ccccn2)n1`, the inhibition is -3.77%.

As to `Cn1cc(N2CCC3(CCN(C(=O)c4ccc(F)cc4)CC3)C2=O)cn1`, the inhibition was 0.646%. For `CCc1cnc(N2CC[C@@H]3CN(CC)S(=O)(=O)[C@@H]3CC2)nc1`, the inhibition was 1.62%. `O=C1NC[C@@H](Cc2ccccc2)NC(=O)C2(C/C=C/COc3ccccc31)CCNCC2`: the inhibition is 2.07%. The value for `Cc1ccc(-n2cc(-c3noc(C(=O)Nc4ccc(F)cc4C)n3)nn2)cc1` was 38.3% (active); that for `Cc1oc(C2CCN(C(=O)NC3CCCC3)CC2)nc1C(=O)N(C)C` was 1.1%. On to `Cc1ncc(-c2ccncc2)c(C2CCN(C(=O)c3cnccn3)CC2)n1`, for which the inhibition is 0.226%.

Regarding `Fc1cc(F)cc(-c2noc3ncnc(N(Cc4ccco4)CC4CCCO4)c23)c1` (centres undefined), the inhibition is 0.782%. `Cc1nn(CCC(=O)Nc2ccccc2F)c(C)c1S(=O)(=O)N1CCOCC1`: the inhibition is -2.99%. Regarding `O=C1C(O)=C(c2ccc(O)c(O)c2)C(=O)C(O)=C1c1ccccc1`, the inhibition was 13.7%. Regarding `COc1ccc(NC(=O)c2cccn3c(-c4ccc(F)cc4)nnc23)c(OC)c1`, the inhibition is -7.15%.

Take `N#Cc1cnc2ccccc2c1N1CCC(C(=O)N2CCCCC2)CC1`: the inhibition is -2%.

`Cc1ccccc1CN1C(=O)N(c2cccc(F)c2)c2ncccc2S1(=O)=O`: the inhibition was 3.52%. The value for `Cc1c(-c2nn3c(-c4ccco4)nnc3s2)cccc1[N+](=O)[O-]` was 61.3% (active). Then `Cc1ccc(CN2CN(C3CCN(C(=O)c4ccoc4)CC3)CC2=O)c(C)c1`, with -0.0513%; and `O=C(C1CCN(c2nc3ccc(-c4cccnc4)nc3s2)CC1)N1CCOCC1`, with -0.864%. Then `Cc1nc(N2CCOCC2)ncc1-c1cc(=O)[nH]c(N2CCC(Cc3ccccc3)CC2)n1`, with 5.31%.

For the compound `Cc1nc(-c2cn(C(C)C)c3ncccc23)sc1C(=O)N1CCCC1`, the inhibition was 1.73%.

With `CCCCCCSc1ncnc2c1sc1nc(-c3ccccc3)c3c(c12)CC(C)(C)OC3`, the inhibition was -2.54%.

In the case of `COc1cc(Cl)c(NC(=O)c2cc(-c3ccccn3)n[nH]2)c(OC)c1`, the inhibition was 8.97%. For the compound `COc1cccc(CNC(=O)CN2C(=O)CCc3cc(Br)ccc32)c1`, the inhibition was 3.25%. In the case of `CCc1nc(SCC(=O)Nc2cccc(OC)c2)c2c(=O)n(C)c(=O)n(C)c2n1`, the inhibition was -0.222%. Regarding `O=C(CCc1nnc2ccc(N3CCCCC3)nn12)NCC1CCCO1` (centres undefined), the inhibition was -1.95%. Consider `COc1ccc(C)cc1NC(=O)c1coc(NC(=O)c2ccco2)n1`, for which the inhibition was -2.46%. For the compound `N#Cc1ccc(Oc2nc(-c3ccccc3)nnc2-c2ccccc2)cc1`, the inhibition was -0.193%. Turning to `Cc1ccc(C)c(S(=O)(=O)NCC(c2ccc3c(c2)CCN3C)N2CCCC2)c1` (centres undefined), the inhibition was -2.82%. On to `Cc1cc(C)n2nc(C(=O)N3CCCC(c4[nH]ncc4C)C3)cc2n1` (centres undefined), for which the inhibition is -2.57%.

On to `Cc1cccc(CNC(=O)C2CCCN(S(=O)(=O)Cc3ccc(F)cc3)C2)c1` (centres undefined), for which the inhibition is 3.47%. The value for `CCC(=O)c1c(-c2ccc(F)cc2)c2c3n(c(-c4ccc(Cl)c(Cl)c4)cn13)CCCC2` was 3.03%. In the case of `Cc1ccc(C(=O)N2CCc3cc(-c4csc(NC(=O)CNc5ccccc5)n4)ccc32)cc1`, the inhibition is -0.728%. With `CC1(C)CC(=O)N(CC(=O)N2CCCCC2)c2ccccc2S1(=O)=O`, the inhibition is 0.351%. For the compound `Cc1c(NC(=O)c2ccc(C(C)(C)C)cc2)c(-n2cnnc2)nn1C`, the inhibition is -0.768%. Then `O=C(N[C@@H]1CN(Cc2nccs2)[C@@H]2COC[C@@H]21)C1CCC1`, with -3.31%. Then `CC(C(=O)Nc1ccccc1F)C1CCN(C(=O)Nc2ccccc2)CC1` (centres undefined), with 0.962%.

As to `O=C(NC1CC1)c1cn(-c2cc(-c3nc(C4CC4)no3)ccn2)cn1`, the inhibition is 2.22%. `CC(CC(=O)N1CCc2ccccc2C1)S(=O)(=O)c1ccc2c(c1)NC(=O)CCS2` (centres undefined): the inhibition was -1.85%.

The values are drawn from PubChem BioAssay AID1645859 (Buhrlage Lab, Dana-Farber Cancer Institute and Novartis …, 2021).
